Screening data deposited in PubChem BioAssay by several laboratories.
NTR1 agonist: agonists of human neurotensin receptor NTR1. P30989. NTR1-U2OS beta-arrestin-GFP spot imaging, agonist mode. activation, % at 20 µM. actives 0.17% (n = 330,000). AID 493036;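 active means activation at or above 40% of the spot to cytoplasm intensity ratio, with at least 20 cells analyzed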;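 further: 0% = DMSO without peptide and 100% = 100 nM NTR1 peptide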
HTR2A ag: agonists of mouse serotonin 5-HT2A receptor (HTR2A); P35363; CHO-K1 mHTR2A beta-arrestin complementation, luminescence; percent of 30 µM serotonin response; activation, % at 7.6 µM; actives 0.66% (n = 360,000);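 active means activation above a run cutoff, the mean activation of all tested compounds plus 3 SD, cut at about 14% in these data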;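 further: 0% = plate median of compound wells and 100% = 30 µM serotonin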
B2AR ag: human beta-2 adrenergic receptor agonism by FAP; actives 0.43% (n = 340,000); P07550; Am2.2-beta2AR cells, FAP receptor internalization, flow cytometry; response, % (concentration not given with the values);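 active means response above a set limit, near 3 SD of response in nonfluorescent compounds, cut at about 42% in these data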
ABHD5 PLIN5 PPI: ABHD5-PLIN5 protein interaction inhibition; Split G. princeps luciferase complementation, luminescence, 4 h; inhibition, % at 4 µM; actives 0.78% (n = 360,000);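 active means inhibition above the mean inhibition across every tested compound plus 3 SD, cut at about 22% in these data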;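 further: 0% = DMSO only wells and the 100% control is not disclosed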
Target sequence (Q00G26 whole entry, looked up): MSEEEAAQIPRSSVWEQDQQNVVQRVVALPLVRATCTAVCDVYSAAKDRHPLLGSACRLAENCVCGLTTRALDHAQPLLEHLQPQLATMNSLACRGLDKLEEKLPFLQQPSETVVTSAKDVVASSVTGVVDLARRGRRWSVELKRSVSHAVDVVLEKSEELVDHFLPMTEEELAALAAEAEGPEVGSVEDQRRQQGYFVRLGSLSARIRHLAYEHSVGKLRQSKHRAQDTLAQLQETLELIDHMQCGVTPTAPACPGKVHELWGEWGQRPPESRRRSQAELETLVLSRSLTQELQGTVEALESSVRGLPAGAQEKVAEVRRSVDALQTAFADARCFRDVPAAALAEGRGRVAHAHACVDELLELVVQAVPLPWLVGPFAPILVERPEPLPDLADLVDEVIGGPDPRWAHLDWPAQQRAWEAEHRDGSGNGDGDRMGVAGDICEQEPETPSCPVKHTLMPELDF
Target sequence (Q8WTS1 whole entry, looked up): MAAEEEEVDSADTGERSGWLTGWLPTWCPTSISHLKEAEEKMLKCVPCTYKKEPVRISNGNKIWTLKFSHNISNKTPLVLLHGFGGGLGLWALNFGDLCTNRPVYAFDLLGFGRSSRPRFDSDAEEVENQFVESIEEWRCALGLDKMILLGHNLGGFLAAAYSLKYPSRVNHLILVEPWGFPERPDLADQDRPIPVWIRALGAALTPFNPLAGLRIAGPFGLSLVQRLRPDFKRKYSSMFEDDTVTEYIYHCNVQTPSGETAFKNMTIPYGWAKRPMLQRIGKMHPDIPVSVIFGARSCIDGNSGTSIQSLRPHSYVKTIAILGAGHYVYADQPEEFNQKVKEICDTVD
Granule exo inh: lytic granule exocytosis inhibition | inhibition, % at 10 µM | actives 0.66% (n = 360,000) | TALL-104 LAMP-1 surface exposure, flow cytometry; cells stimulated with thapsigargin and PMA;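 active means inhibition above about 55%, limit read from the data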
Exocytosis CP01: blocks lytic granule exocytosis; inhibition, % at 10 µM; AID 651954; shares compounds with Granule exo inh; actives 11% (n = 1,500); TALL-104 cells, LAMP-1 externalization, flow cytometry; stimulated with PMA plus thapsigargin; in the data active means inhibition above about 60%;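 further: 0% = stimulated vehicle wells and 100% = unstimulated wells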
Active calls of the source: *; nt = no result shown. Sampled rows, rich in hits. Any-hit rate of the full collection: about 2.3%.

SMILES	NTR1 agonist	HTR2A ag	B2AR ag	ABHD5 PLIN5 PPI	Granule exo inh	Exocytosis CP01
O=C(Nc1ccc(S(=O)(=O)Nc2ccccc2)cc1)c1ccc(CN2CCOCC2)cc1	4.1	-4.3	4.8	1.4	75.7*	9.4
CCCCn1c(=O)[nH]c(=O)c2c1nc(-c1ccc(-c3ccccc3Br)o1)n2CCOC	6.0	-2.1	-2.1	11.4	55.9*	58.7
CN(CCCC1CCCC1)C(=O)c1cc(COc2ccc(F)c(F)c2)on1	2.0	0.5	-3.0	-1.3	68.5*	-10.6
CC1CCCCN1C(=O)C(=O)c1cn(CC(=O)N2CCCC2)c2ccccc12 (configuration not stated)	-0.3	-2.4	-0.5	13.1	-2.9	nt
Cc1ccc(CN(C)C(=O)c2c(C)nn(-c3ccccc3)c2C)cc1	0.3	-5.3	-7.8	2.9	67.1*	-10.1
CC(C)(C)C1CCC(OCC(O)CN2CCN(Cc3ccccc3)CC2)CC1 (configuration not stated)	0.7	-5.5	-1.7	2.3	71.6*	-3.0
Cc1ccc(-c2nnc(CSc3nnc(COc4ccccc4)n3-c3ccc(C)cc3)o2)cc1	5.3	-10.2	4.8	7.8	76.0*	-1.7
Cc1ccccc1OCC(O)CN(Cc1ccccc1O)C1CCCCC1 (configuration not stated)	8.5	-6.1	9.6	7.0	67.8*	-12.6
CCOc1ccccc1CNC(=O)CCn1ccc2cc(S(=O)(=O)N3CCCCC3)ccc21	1.8	-1.8	-2.2	6.1	62.1*	-3.3
COc1cc(C(=O)C(=O)c2ccc(O)c(OC)c2)ccc1O	1.0	7.2	4.5	-2.8	-8.5	nt
CC1CCN(C(=O)C2CCN(CCCc3ccccc3)CC2)CC1	0.3	nt	nt	nt	nt	nt
CN(C)CCCN(C(=O)c1cc(-c2cccs2)nc2ccccc12)c1nc2c(F)cccc2s1	5.9	-17.7	6.0	17.0	53.3	nt
COc1cc(C)c(CN2CCC(Cc3ccccc3)CC2)cc1C	4.0	-10.2	-1.3	3.2	55.6*	-12.5
N#Cc1c(NC(=O)C2CC(Cl)=CCC2C(=O)O)sc2c1CCCC2 (configuration not stated)	-0.4	1.5	-0.4	-6.1	-0.1	nt
Cc1csc(NC(=O)C2=NN(c3ccccc3)C(=O)CC2)n1	-1.2	-1.3	0.1	0.1	0.7	nt
O=C(NCc1ccccc1)C1(c2ccccc2)CCN(S(=O)(=O)c2ccccc2)CC1	4.6	-1.7	12.0	-5.2	62.7*	-3.3
CC(C)(C)c1ccc(S(=O)(=O)/N=C2\C=C(NS(=O)(=O)c3ccccc3)C(=O)c3ccccc32)cc1	3.5	7.2	1.8	-7.2	20.1	nt
Cc1ccc(C)c(NC(=O)c2nc(-c3ccccc3)n(-c3ccccc3)n2)c1	3.1	-3.6	-1.2	-0.3	68.5*	4.0
CC1COCC(C)N1C1=C(Cl)C(=O)c2ccccc2C1=O (configuration not stated)	nt	-2.9	81.0*	-49.2	91.4*	60.4*
O=C(NCc1ccco1)c1ccc2sc([C@@H]3O[C@H](CO)[C@@H](O)[C@H]3O)nc2c1	nt	6.2	nt	1.9	-7.0	nt
CC(C)Cn1c(N)c(S(=O)(=O)c2cccs2)c2nc3ccccc3nc21	nt	-7.7	-1.2	-20.4	80.0*	-11.4
NC(=O)Nc1ccc(C(=O)OCC(=O)Nc2ccc([N+](=O)[O-])cc2C(F)(F)F)cc1	0.5	2.0	-6.2	0.5	-4.2	nt
O=C(O)C(c1ccccc1)N1C(=O)/C(=C\c2ccc(-c3ccc(Br)cc3)o2)SC1=S (configuration not stated)	-2.6	3.0	-108.3	5.7	0.7	nt
COc1ccccc1N(C)S(=O)(=O)c1ccc(Cl)c(C(=O)OCc2c(C)noc2C)c1	5.9	3.2	-3.3	-0.7	76.0*	23.5
Fc1ccc(CNC2CCN(Cc3ccccc3)CC2)cc1	-1.3	6.2	11.8	8.5	62.5*	-12.8
SMILES	NTR1 agonist	HTR2A ag	B2AR ag	ABHD5 PLIN5 PPI	Granule exo inh	Exocytosis CP01
CC1CC(=O)Nc2ccccc2N1S(=O)(=O)c1ccc(Cl)cc1 (configuration not stated)	1.4	7.3	-2.4	10.3	3.8	nt
N#Cc1ccc(NC(=S)NC(=O)C2CC2)cc1	nt	-2.7	nt	-1.9	3.2	nt
N#C/C(=C/c1cn(-c2ccccc2)nc1-c1cccc(OCc2ccccc2)c1)C(=O)NCCCn1ccnc1	12.0	-7.1	12.8	16.8	28.0	nt
C/C(=N\O)c1noc(C)c1C(=O)Nc1nccs1	0.4	2.0	19.6	-4.1	-4.0	nt
S=C(NCc1ccc(Cl)cc1)NC1CCN(Cc2ccccc2)CC1	2.6	-5.8	5.2	9.1	8.1	nt
Fc1cccc(-c2cncc(N3CCN(CCN4CCCC4)CC3)n2)c1	nt	4.7	nt	8.3	59.1*	-9.4
Cc1ccc([C@@H]2C[C@H]3[C@@H](CN2S(=O)(=O)c2ccc(Cl)cc2)C(=O)C[C@@H](c2ccccc2)N3S(=O)(=O)c2ccc(C)cc2)cc1	nt	-1.5	nt	3.9	0.2	nt
CCOC(=O)C1CCCN(C(=O)CCn2nnnc2CN2CCOCC2)C1 (configuration not stated)	-0.4	2.7	0.1	-2.5	-0.4	nt
COC(=O)Cc1c(CSc2ccccc2)oc2ccc(O)c(CN(C)C)c12	-0.2	-7.1	-9.9	1.8	58.3*	-2.0
COc1ccc(Oc2nc(-c3cccnc3)nc3ccccc23)cc1	3.2	0.8	-8.7	0.1	87.5*	-2.1
COc1cccc(C2Nc3ccccc3C(=O)N2c2ccc(F)cc2)c1O (configuration not stated)	0.4	-2.8	13.2	2.4	66.3*	-10.3
COc1cc(NC(=O)c2ccccc2OCc2ccccc2)cc(OC)c1OC	10.6	-1.1	3.4	3.1	84.1*	-7.2
CCc1cccc2c(C(=O)C(NCCOC)c3ccccc3)c[nH]c12 (configuration not stated)	-0.3	0.4	-0.5	3.7	65.8*	-9.7
Cc1ccccc1CNC(=O)C1CCCN(c2nnc(C)c3c(C)n(-c4ccccc4)nc23)C1 (configuration not stated)	16.6	-0.9	5.6	-0.5	74.2*	1.3
Cc1ccc(S(=O)(=O)N2C[C@H]3[C@H]4C(=O)N(Cc5ccccc5)C(=O)[C@H]4CC(=O)[C@H]3[C@@H]2c2ccccc2F)cc1	nt	-3.3	nt	-4.8	-3.0	nt
COc1cccc(-c2cnc3c(NC=O)cc(-c4ccccc4)cn23)c1	nt	-6.3	nt	-3.8	96.6*	70.3*
CC1CCC2(CC1)NC(=O)N(CC(=O)NCc1ccc(F)cc1)C2=O (configuration not stated)	-2.2	-5.0	-1.5	-4.5	11.0	nt
Cc1[nH]c2ccccc2c1/C=C/c1nc2ccccc2c(=O)[nH]1	16.8	-2.0	3.4	5.6	57.9*	36.4
COc1ccccc1C(OC(=O)c1cccs1)C(=O)NCC1CCCO1 (configuration not stated)	-1.1	-2.8	-0.5	-9.9	61.4*	-11.6
COc1ccc(-c2cc(C(=O)N(C)Cc3ccc(F)cc3)c3ccccc3n2)cc1OC	2.4	2.7	11.7	4.4	-4.8	nt
COc1ccccc1CN(C)S(=O)(=O)c1cccs1	-0.4	-6.9	-3.7	5.3	15.4	nt
COc1ccc(/C=c2\sc3nc(-c4ccccc4)c(-c4ccccc4)n3c2=O)cc1OC	0.8	-3.2	7.7	-7.3	-0.6	nt
COC(=O)c1ccn(Cc2ccccc2Cl)n1	nt	0.7	4.8	-5.5	-0.9	nt
O=C(NCc1ccc(F)c(F)c1)C1Cc2c(-c3ccc4c(c3)OCO4)ccnc2O1 (configuration not stated)	nt	1.6	nt	-3.5	11.9	nt
